Source: PubChem
TGFb SMAD3 inh = blocks TGF-b signaling. HepG2 CAGA-GFP TGF-b/SMAD3 reporter, GFP fluorescence, 18 h; TGF-beta stimulated, 500 pg/mL final. Potency, µM (doses to about 46.1 µM), for inactives: top-dose activity, negative = inhibition, usual class: inhibitors. hit rate 1.2% among 410,000. AID 588855; further: potency means the concentration at half of the fitted maximal effect; on the % scale 0 is the no-effect control and ±100 the full control effect; nearly all actives have a fitted effect of over 65% in size
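First, reporter cells (HEPG2 CAGA-GFP) rested 2 h at 37 degrees C. Next, compounds were pinned in and TGF-beta added to 500 pg/mL final. After 18 h, GFP was imaged per cell and summed per well.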
IL1B secr inh = inhibitors of inflammasome signaling (IL-1 beta secretion) | THP-1 LPS/ATP IL-1B secretion, AlphaLISA, 16 h; active compounds read low | activity change, % at 57.5 µM | hit rate 4.7% among 360,000 | AID 743279; in the data active means activity change below about -50%; inconclusive means mostly about -30% to -49%; further: on the % scale 0 is the no-effect control and ±100 the full control effect
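THP-1 cells pretreated 1 hr with compounds (up to 57.5 uM final), then stimulated with LPS (250 ng/mL final) plus ATP (1.25 mM final); secreted IL-1B measured by AlphaLISA after 16 hr, decreased signal indicating inhibition.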
HT1080 IDH1KD tx = kills HT-1080 cells with IDH1 knockdown | hit rate 2% among 360,000 | HT-1080 IDH1 knockdown viability, ATP luminescence, 48 h | AID 686971 | Potency, µM (series often up to 46.1 µM), inactives show at the highest dose activity, negative = toxicity, hits mostly cytotoxic;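 further: potency means the concentration at half of the fitted maximal effect; 0% = DMSO wells and -100% = cell-free medium wells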
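Assay cells: HT-1080 with IDH1 knockdown, 750 per well, RPMI/5% FBS. Exposure: 48 h at 37 °C following 2 h pre-incubation. Read: CellTiter-Glo luminescence; fitted concentration-response, curve class assigned.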
HepG2 viability = HepG2 cytotoxicity, counter-screen for TGF-b inhibitors | Potency, µM (highest dose often 46.1 µM), without a hit: at the highest dose activity change, negative = cytotoxicity, actives largely listed as cytotoxic | HepG2 CAGA-GFP viability, ATP luminescence, 18 h | hit rate 0.76% among 410,000 | AID 588856; further: potency means the concentration at half of the fitted maximal effect
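HepG2 CAGA-GFP cells (1000/well, DMEM with 1% FBS) received compound, then TGF-beta at 500 pg/mL final, and were incubated 18 hours at 37 degrees C. Viability was read by CellTiter-Glo luminescence. Media-only wells were set as complete cell-killing and DMSO as no toxicity.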
HT1080-NT tox = kills 2HG-producing HT-1080-NT fibrosarcoma cells | Potency, µM (doses to about 46.1 µM), for inactives: at the top dose activity, negative = less viability, actives largely listed as cytotoxic | HT-1080-NT fibrosarcoma viability, CellTiter-Glo ATP luminescence, 48 h | hit rate 1.6% among 360,000;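 further: NT is the 2HG producing partner of a matched IDH1 knockdown line; potency means the concentration at half of the fitted maximal effect; 0% = DMSO-treated cells and -100% = media-only wells without cells; nearly all actives have a fitted effect of over 55% in size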
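HT-1080-NT fibrosarcoma cells (2HG-overproducing), 750 cells/well in RPMI with 5% FBS, dosed after 2 h and incubated 48 h at 37C. CellTiter-Glo luminescence normalized to DMSO and no-cell wells; concentration-response curves fitted and classed.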
Giardia kill = kills Giardia lamblia | Giardia lamblia trophozoite viability | activity change, % at 7.66 µM, hits read low | hit rate 0.15% among 340,000 | AID 540267; in the data active means activity change below about -80%; inconclusive means between about -30% and that limit;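 further: parasites exposed to compound for two days anaerobically before the ATP read; on the % scale 0 is the no-effect control and ±100 the full control effect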
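Killing of trophozoites was scored by loss of ATP luminescence after a 48 hrs anaerobic exposure to compounds at 37 deg C, using 100 cells per well.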
* marks the source's active call; other numbers are inactive results; i = inactive; ? = inconclusive; nt = no result given; ! = not active in a repeat; [ ] = remark or other dose. The list is not random: actives were taken first. Their share in the collection is about 6.5%. Unless noted, the call rests on the fitted dose curve; in most records, active means well fitted curve in the direction sought with a large enough effect; inconclusive means small, poorly fitted or top-dose-only effect, or another doubt; inactive means no such curve, though single readings can be large; an effect the other way counts as inactive or inconclusive.

SMILES | TGFb SMAD3 inh | IL1B secr inh | HT1080 IDH1KD tx | HepG2 viability | HT1080-NT tox | Giardia kill
O=C(CSc1nnc(-c2ccccc2)c2ccccc12)NCCN1C(=O)CSC1=O | -24% | ? | -8% | -9% | 0% | -3
CCn1nccc1C(=O)Nc1cc(Cl)cc(Cl)c1 | 8% | ? | -26% | 3% | ? | -12
Cn1nnnc1SC1CC(=O)N(c2ccccc2)C1=O (stereo unspecified) | -12% | 0 | -11% | 14% | 2% | -18
CCc1ccc(CNC(=O)Cc2ccc(NC(=O)C3=C(C)OCCS3)cc2)cc1 | ? | 44 | 1.3µM* | -8% | 0.82µM* | -7
O=C(c1cc(COc2c(F)cccc2F)on1)N1CCC(c2ccccc2Cl)C1 (stereo unspecified) | ? | -18 | 0% | 0% | -10% | 9
COC(=O)[C@H]1C[C@H](OC(=O)NCc2ccc(OC)c(OC)c2)[C@@]2(O)CN(S(=O)(=O)c3ccc(C)cc3)CC2[C@H]1C(=O)OC (stereo partly specified) | 0% | -5 | 6% | -6% | 2% | nt
Cc1ccc(S(=O)(=O)N(C)C[C@@H]2Oc3ccc(NC(=O)CCC(F)(F)F)cc3CC(=O)N([C@@H](C)CO)C[C@@H]2C)cc1 | ? | 46 | 4.6µM* | -1% | 2.1µM* | ?
O=C1c2ccccc2S(=O)(=O)N1CCS(=O)(=O)c1ccc(F)cc1 | 3% | -76* | -9% | -8% | -2% | 6
Cc1ccc(S(=O)(=O)N2C[C@H]3C(=O)C[C@@H](c4ccccc4F)N(S(=O)(=O)c4ccc(C)cc4)[C@H]3C[C@H]2c2ccccc2)cc1 | 2% | -4 | 2% | 0% | 5% | nt
CCCc1cc(=O)[nH]c(Nc2cccc(Cl)c2Cl)n1 | ? | nt | nt | -52% | nt | nt
OCc1ccccc1CNCc1ccccc1 | 7% | -1 | 21%[9.24 µM] | -12% | 0% | -5
c1ccc(OCc2nnc(-c3ccccc3)o2)cc1 | -3% | -5 | 18% | 8% | 19% | 1
CN(C)c1ccc(Cc2cc3c(O)ccc(O)c3cc(Cc3ccc(N(C)C)cc3)c2=O)cc1 | ? | -113* | ? | 2% | -1% | -18
O=S(=O)(c1cccc2ccccc12)N1CCSC1 | 16% | 24 | 1% | 8% | -4% | -18
COc1cccc2c1[C@@H]1CN(CCCCn3c(=O)[nH]c4c(sc5ncc(-c6ccccc6)nc54)c3=O)C[C@@H]1CO2 | 13µM* | ? | ? | -91% | ? | 2
CC1CCCCN1c1csc2ccc(F)cc2c1=O (stereo unspecified) | -14% | nt | nt | -8% | nt | nt
COc1ccc(S(=O)(=O)N2Cc3ccccc3CC2C(=O)Nc2ccc(C)cc2C)cc1OC (stereo unspecified) | -29% | nt | nt | -23% | nt | nt
CC(C)C[C@H]1CN=C(Nc2ccccc2)N1CC1CCC(C(C)(C)C)CC1 (stereo partly specified) | ? | -87* | ? | -109% | -8% | -1
O=[N+]([O-])c1ccc(COc2ccc(-c3[nH]ncc3-c3ccccc3)c(O)c2)cc1 | ? | -15 | ? | -65% | ? | -23
Cc1ccc(Oc2coc3cc(OC(=O)c4cccs4)ccc3c2=O)cc1 | 14% | 15 | -4% | -13% | 2% | -10
Cc1ccc(C(=O)N2N=C(c3ccc(Br)cc3)CC2c2ccccc2O)cc1 (stereo unspecified) | ? | -94* | 15µM* | -109% | 15µM* | -15
COc1ccccc1C1C2=C(CC(C)(C)CC2=O)N(CC(=O)O)C2=C1C(=O)CC(C)(C)C2 | 1% | 0 | 2% | -10% | 4% | -4
CC(C)CN1C(=O)CSCC1(C)C(=O)Nc1ccc2c(c1)OCCO2 (stereo unspecified) | nt | -16 | 17% | nt | 2% | nt
CC1(C)Cc2c(sc(NC(=O)c3ccc(C(=O)c4ccccc4)cc3)c2C#N)C(C)(C)N1 | 16% | i | -17% | 0% | -13% | 3
C=CCOc1ccc(Br)cc1CNCCCN1CCOCC1 | -3% | -62* | 2% | -3% | -1% | 9
SMILES | TGFb SMAD3 inh | IL1B secr inh | HT1080 IDH1KD tx | HepG2 viability | HT1080-NT tox | Giardia kill
COc1ccc(S(=O)(=O)NCCN2CCNC2=O)cc1OC | -2% | 13 | 4% | 10% | -1% | 8
O=C(c1ccc(C(F)(F)F)cc1)N1CCC(=O)N(C(COCc2ccc(Cl)cc2)Cc2ccccc2)CC1 (stereo unspecified) | ? | -61* | ? | 7% | ? | -5
CCCCOCCCNC(=O)C[C@@H]1C[C@@]2(C(=O)OC)CCCCC=C2N(Cc2ccc(Cl)cc2Cl)C1=O | nt | -59* | ? | nt | ? | nt
Cc1cc(S(=O)(=O)c2ccc([N+](=O)[O-])cn2)ccc1Br | ? | -106* | 3.7µM* | 2% | 2.3µM* | 6
CC1(c2nnc(Cc3ccccc3)o2)CC(c2ccc(Cl)cc2)=NO1 (stereo unspecified) | -10% | 37 | 12% | -6% | 20% | -9
CCCCSCCCNC(=O)Nc1ccc(CC)cc1 | 0% | -75* | -6% | 27% | 0% | -3
CCOC(=O)c1c(N)sc2c(OCC)c(Br)ccc12 | ? | -24 | ? | -26% | ? | -10
CN(C)C(=O)CCc1ccc2c3c([nH]c2c1)[C@]1(CCC2CCCC2)[C@@H](C(=O)N2CCOCC2)C[C@H](CC(=O)NCc2cccc(C(F)(F)F)c2)C(=O)N1CC3 | 11µM* | -56* | 3% | -59% | -5% | -19
CCN1CCN(Cc2ccc(NC(=O)c3ccc(C)c(NC(=O)C(=O)c4c[nH]c5ccccc45)c3)cc2C(F)(F)F)CC1 | 18µM* | -106* | 15µM* | 16µM*! | 16µM* | -11
Cc1cc(C)nc(Nc2nc3ccccc3s2)n1 | 2% | 81 | 12% | -1% | 11% | -6
NC(N)=N/N=C/c1ccc2cccc(OCc3ccccc3)c2n1 | ? | -96* | ? | -84% | 23µM* | 4
Cc1ccc(OCCCCCCN2CCNCC2)c(Br)c1 | ? | -89* | 15µM* | -21% | ? | 0
Cc1cc(Nc2ccccc2Cl)nc(-c2ccccc2O)n1 | -14% | -70* | ? | -7% | -21% | -19
Cc1ccc(NC(=O)C2CCCN(C(=O)c3ccc(Cl)cc3)C2)cc1C (stereo unspecified) | -19% | -71* | ? | -3% | -27% | -13
Cn1c(CCNC(=O)c2ccco2)nc2cc(NC(=O)c3ccccc3)ccc21 | -2% | 41 | -5% | -25% | -14% | -16
O=C(Nc1cccc(NC(=O)c2ccco2)c1)c1cccc(Br)c1 | -4% | -61* | -26% | 4% | ? | -8
CCCCC1C(=O)N(c2ccccc2)N(c2ccc(O)cc2)C1=O (stereo unspecified) | 5.6µM* | -109* | 9% | 8.9µM* | ? | -1
